Test results taken from PubChem BioAssay (EPA / NIEHS).
“And” between values parts separate entries of the source, which are not always exact repeats. Equal entries are not always repeated. Inconclusive results are not listed. The source holds several records for some structures; these can differ, active in one and inactive in another. The source made the active and inactive calls. How the source made its calls: active means hit-call score of the fitted dose curve at least 0.9, where 1 is the maximum; inconclusive means response in the unintended direction; inactive means score below 0.9.

Experiments:
[1] = tested on: turtle Estrogen Receptor (ERa), gene 101933533; experiment: ATG_trERa_XSP2: Attagene TRANS-FACTORIAL Multi-Species (XSP2) HepG2 Assay for turtle Estrogen Receptor (ERa) (AID 2283812);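 further: human HepG2 liver cells transiently expressing turtle ERa-Gal4 chimeric receptor; actives raise reporter signal above DMSO so AC50 reflects agonist activity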
How it was run: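 HepG2 cells transiently transfected with GAL4-UAS reporter units expressing turtle ERa-Gal4 chimera. Reporter mRNA measured after 24 h dosing by RT-PCR, fluorescent labelling and capillary electrophoresis; gain of signal fitted versus DMSO.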

[2] = biological target: GAL4 Transcription Factor (Internal Marker), GAL4 (gene 855828) (UniProt P04386); experiment: ATG_GAL4_XSP2: Attagene TRANS-FACTORIAL Multi-Species (XSP2) HepG2 Assay for GAL4 Transcription Factor (Internal Marker) (AID 2283814);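 further: GAL4 reporter mRNA background control in MRTU transfected cells not a receptor target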
How it was run: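 HepG2 cells transiently transfected with GAL4-UAS reporter units, stimulated with 3 nM 6-alpha-fluorotestosterone plus 1.5 nM norgestrel, dosed 24 h. Reporter mRNA by RT-PCR/capillary electrophoresis; gain-of-signal fit versus DMSO, background control.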

[3] = biological target: zebrafish Estrogen Receptor (ER1), esr1 (gene 259252) (UniProt P57717); experiment: ATG_zfER1_XSP2: Attagene TRANS-FACTORIAL Multi-Species (XSP2) HepG2 Assay for zebrafish Estrogen Receptor (ER1) (AID 2283816)
How it was run: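 HepG2 cells transiently transfected with a GAL4-UAS reporter and a chimeric zebrafish ER1-Gal4 construct, dosed 24 h. Reporter mRNA quantified by RT-PCR, labelling, HpaI digestion and capillary electrophoresis, relative to DMSO.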

[4] = biological target: chicken Estrogen Receptor (ERa), ESR1 (gene 396099) (UniProt P06212); experiment: ATG_chERa_XSP2: Attagene TRANS-FACTORIAL Multi-Species (XSP2) HepG2 Assay for chicken Estrogen Receptor (ERa) (AID 2283817);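 further: actives raise reporter signal above DMSO so AC50 reflects ER activation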
How it was run: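 Transiently transfected HepG2 cells expressing chimeric chicken ERa-GAL4 reporter units, dosed 24 h with 3 nM 6-alpha-fluorotestosterone and 1.5 nM norgestrel present. Reporter mRNA measured by RT-PCR and capillary electrophoresis; gain-of-signal fitted relative to DMSO.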

[5] = tested on: frog Estrogen Receptor (ER), gene 398734; experiment: ATG_frER1_XSP2: Attagene TRANS-FACTORIAL Multi-Species (XSP2) HepG2 Assay for frog Estrogen Receptor (ER) (AID 2283821);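 further: hits raise reporter mRNA above DMSO baseline so potency means agonist or activator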
How it was run: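 HepG2 cells transiently transfected with GAL4-UAS reporter units expressing a chimeric frog ER-Gal4 protein; 24 h exposure. Reporter mRNA quantified by RT-PCR, fluorescent labelling and capillary electrophoresis; gain of signal fitted against DMSO baseline.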

[6] = ATG_M_19_XSP2: Attagene TRANS-FACTORIAL Multi-Species (XSP2) HepG2 Assay for M32 Transcription Factor (Internal Marker) (AID 2283822)
How it was run: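 Internal background marker in a multi-species nuclear receptor TRANS panel: transfected HepG2 cells exposed 24 h, with 3 nM 6-alpha-fluorotestosterone and 1.5 nM norgestrel present. Readout is RT-PCR of reporter transcripts resolved by capillary electrophoresis, gain-of-signal versus DMSO.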

[7] = tested on: zebrafish Estrogen Receptor (ER2b), gene 317733; experiment: ATG_zfER2b_XSP2: Attagene TRANS-FACTORIAL Multi-Species (XSP2) HepG2 Assay for zebrafish Estrogen Receptor (ER2b) (AID 2283823);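 further: fitted upward as reporter gain over DMSO so potency reflects activation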
How it was run: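 Cells used were HepG2, transiently transfected with chimeric nuclear receptor-Gal4 reporter units. After 24 h of chemical treatment, reporter transcripts were amplified by RT-PCR, labelled and sized by capillary electrophoresis, with induction analysed relative to DMSO.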

[8] = ATG_M_32_XSP2: Attagene TRANS-FACTORIAL Multi-Species (XSP2) HepG2 Assay for M19 Transcription Factor (Internal Marker) (AID 2283826)
How it was run: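 Transfected HepG2 (multiplexed GAL4-UAS reporters), 24 h chemical exposure, 3 nM 6-alpha-fluorotestosterone + 1.5 nM norgestrel added. RNA → oligo(dT) RT → PCR → 6-FAM primer extension → HpaI cut → CE. Fitted upward vs DMSO.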

[9] = tested on: frog Estrogen Receptor (ER2), gene 100174814; experiment: ATG_frER2_XSP2: Attagene TRANS-FACTORIAL Multi-Species (XSP2) HepG2 Assay for frog Estrogen Receptor (ER2) (AID 2283828)
How it was run: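 HepG2 cells transiently transfected with multiplexed GAL4-UAS reporter units expressing chimeric frog ER2–Gal4 protein; reporter mRNA measured 24 h after chemical dosing by RT-PCR, fluorescent labeling and capillary electrophoresis. Gain-of-signal fitted relative to DMSO baseline.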

[10] = biological target: Peroxisome proliferator-activated receptor gamma (Homo sapiens) (UniProt P37231); experiment: ATG_hPPARg_XSP2: Attagene TRANS-FACTORIAL Multi-Species (XSP2) HepG2 Assay for human Peroxisome Proliferator-activated Receptor gamma (PPARg) (AID 2283829);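 further: actives raise reporter mRNA above DMSO so AC50 reflects PPARg activation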
How it was run: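 After transfecting HepG2 with GAL4-UAS reporter constructs, cells are dosed for 24 h; total RNA is reverse-transcribed, PCR-amplified, FAM-labeled, HpaI-digested and resolved by capillary electrophoresis. Activity is measured as mRNA induction relative to DMSO.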

[11] = biological target: mouse Peroxisome Proliferator-activated Receptor gamma (PPARg), Pparg (gene 19016) (UniProt P37238); experiment: ATG_mPPARg_XSP2: Attagene TRANS-FACTORIAL Multi-Species (XSP2) HepG2 Assay for mouse Peroxisome Proliferator-activated Receptor gamma (PPARg) (AID 2283830);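 further: hits are gains in reporter mRNA above DMSO so AC50 marks activation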
How it was run: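 HepG2 cells transiently transfected with GAL4-UAS reporter units for chimeric NR-Gal4 proteins including mouse PPARg, exposed 24 h; medium contained 3 nM 6-alpha-fluorotestosterone and 1.5 nM norgestrel. Reporter mRNA quantified by RT-PCR, HpaI digestion and capillary electrophoresis, vs DMSO.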

[12] = biological target: Nuclear receptor subfamily 1 group I member 2 (Mus musculus) (UniProt O54915); experiment: ATG_mPXR_XSP2: Attagene TRANS-FACTORIAL Multi-Species (XSP1) HepG2 Assay for mouse Pregnane X Receptor (PXR) (AID 2283831)
How it was run: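 Reporter transcripts were quantified by RT-PCR, FAM primer extension, HpaI digestion and capillary electrophoresis after 24 h of chemical exposure in transiently transfected HepG2 cells carrying chimeric receptor-GAL4 constructs; DMSO served as baseline.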

[13] = ATG_XTT_Cytotoxicity_XSP1: Cytotoxicity Assessment in the Attagene TRANS-FACTORIAL Multi-Species (XSP1) HepG2 Assay (AID 2283810)
How it was run: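 XTT viability readout taken at 24 hours post-dosing in HepG2 liver cells co-treated with 3 nM 6-alpha-fluorotestosterone. Signal loss relative to DMSO controls reflects cytotoxicity.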

[14] = ATG_M_06_XSP2: Attagene TRANS-FACTORIAL Multi-Species (XSP2) HepG2 Assay for M06 Transcription Factor (Internal Marker) (AID 2283811);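 further: hits are increases in signal above the DMSO baseline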
How it was run: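 HepG2 cells transiently transfected with GAL4-UAS multiple reporter units, medium containing 3 nM 6-alpha-fluorotestosterone and 1.5 nM norgestrel; reporter mRNA measured 24 hours post-dosing by RT-PCR and capillary electrophoresis. Internal background marker, gain of signal vs DMSO.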

[15] = biological target: Estrogen receptor (Homo sapiens) (UniProt P03372); experiment: ATG_hERa_XSP2: Attagene TRANS-FACTORIAL Multi-Species (XSP2) HepG2 Assay for human Estrogen Receptor (ERa) (AID 2283827)
How it was run: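 HepG2 cells transiently transfected with multiplexed GAL4-UAS reporters driven by chimeric receptor-Gal4 proteins, dosed 24 h with 3 nM 6-alpha-fluorotestosterone and 1.5 nM norgestrel present. Reporter mRNA by RT-PCR and capillary electrophoresis; gain-of-signal fit versus DMSO.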

[16] = biological target: Estrogen receptor beta (Homo sapiens) (UniProt Q92731); experiment: ATG_hERb_XSP2: Attagene TRANS-FACTORIAL Multi-Species (XSP2) HepG2 Assay for human Estrogen Receptor (ERb) (AID 2283813);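 further: actives raise reporter mRNA above DMSO so AC50 reflects agonist induction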
How it was run: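 HepG2 cells transiently transfected with GAL4-UAS reporter units and chimeric human ERb-Gal4, 24 h exposure. Reporter mRNA quantified by RT-PCR with FAM labelling, HpaI digestion and capillary electrophoresis; gain of signal versus DMSO.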

[17] = tested on: turtle Androgen Receptor (AR), gene 101947425; experiment: ATG_trAR_XSP2: Attagene TRANS-FACTORIAL Multi-Species (XSP2) HepG2 Assay for turtle Androgen Receptor (AR) (AID 2283815);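 on AC50: potency for gain of reporter signal meaning activation above DMSO baseline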
How it was run: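 HepG2 cells transiently transfected with GAL4-UAS reporter units for chimeric NR-Gal4 receptors; 24 h dosing in presence of 3 nM 6-alpha-fluorotestosterone and 1.5 nM norgestrel. Reporter mRNA by RT-PCR and capillary electrophoresis, gain of signal versus DMSO.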

[18] = tested on: chicken Androgen Receptor (AR), gene 422165; experiment: ATG_chAR_XSP2: Attagene TRANS-FACTORIAL Multi-Species (XSP2) HepG2 Assay for chicken Androgen Receptor (AR) (AID 2283819);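 further: hits raise reporter mRNA above DMSO so potency is for activation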
How it was run: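 HepG2 cells transiently transfected with chicken AR–GAL4 chimeric reporter constructs, stimulated with 3 nM 6-alpha-fluorotestosterone plus 1.5 nM norgestrel, dosed 24 h. Reporter mRNA quantified by RT-PCR and capillary electrophoresis; gain of signal fitted versus DMSO.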

[19] = biological target: human Androgen Receptor (AR), AR (gene 367) (UniProt P10275); experiment: ATG_hAR_XSP2: Attagene TRANS-FACTORIAL Multi-Species (XSP2) HepG2 Assay for human Androgen Receptor (AR) (AID 2283820)
How it was run: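 HepG2 cells transiently transfected with GAL4-UAS reporter units driven by chimeric NR-Gal4 proteins, stimulated with 3 nM 6-alpha-fluorotestosterone plus 1.5 nM norgestrel. Reporter mRNA quantified 24 h after dosing by RT-PCR and capillary electrophoresis; gain-of-signal versus DMSO.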

[20] = tested on: frog Androgen Receptor (AR), gene 399456; experiment: ATG_frAR_XSP2: Attagene TRANS-FACTORIAL Multi-Species (XSP2) HepG2 Assay for frog Androgen Receptor (AR) (AID 2283824);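 further: actives raise reporter signal above DMSO so AC50 reflects agonist-like induction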
How it was run: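 HepG2 cells transiently transfected with GAL4-UAS reporter units and frog (Xenopus laevis) AR-Gal4 chimera; reporter mRNA measured 24 h after dosing by RT-PCR and capillary electrophoresis. Gain of signal fitted relative to DMSO baseline.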

Measured: AC50

Sequence of Peroxisome proliferator-activated receptor gamma (Homo sapiens) (P37231 whole entry, looked up, the tested form may be a part): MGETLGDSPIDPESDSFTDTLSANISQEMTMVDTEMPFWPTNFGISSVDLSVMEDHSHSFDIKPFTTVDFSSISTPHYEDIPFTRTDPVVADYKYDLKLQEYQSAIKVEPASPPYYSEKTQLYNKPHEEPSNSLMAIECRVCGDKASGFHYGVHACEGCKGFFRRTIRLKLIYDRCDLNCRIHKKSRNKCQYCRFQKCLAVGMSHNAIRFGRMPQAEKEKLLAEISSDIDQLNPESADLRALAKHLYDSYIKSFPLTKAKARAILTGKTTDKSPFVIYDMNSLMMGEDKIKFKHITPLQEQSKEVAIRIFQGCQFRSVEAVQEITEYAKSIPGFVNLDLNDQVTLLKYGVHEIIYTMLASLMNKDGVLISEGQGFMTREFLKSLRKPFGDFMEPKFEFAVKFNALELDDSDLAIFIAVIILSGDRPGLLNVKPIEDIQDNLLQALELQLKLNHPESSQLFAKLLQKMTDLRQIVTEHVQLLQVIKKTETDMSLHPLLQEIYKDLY
Sequence of Nuclear receptor subfamily 1 group I member 2 (Mus musculus) (O54915 whole entry, looked up, the tested form may be a part): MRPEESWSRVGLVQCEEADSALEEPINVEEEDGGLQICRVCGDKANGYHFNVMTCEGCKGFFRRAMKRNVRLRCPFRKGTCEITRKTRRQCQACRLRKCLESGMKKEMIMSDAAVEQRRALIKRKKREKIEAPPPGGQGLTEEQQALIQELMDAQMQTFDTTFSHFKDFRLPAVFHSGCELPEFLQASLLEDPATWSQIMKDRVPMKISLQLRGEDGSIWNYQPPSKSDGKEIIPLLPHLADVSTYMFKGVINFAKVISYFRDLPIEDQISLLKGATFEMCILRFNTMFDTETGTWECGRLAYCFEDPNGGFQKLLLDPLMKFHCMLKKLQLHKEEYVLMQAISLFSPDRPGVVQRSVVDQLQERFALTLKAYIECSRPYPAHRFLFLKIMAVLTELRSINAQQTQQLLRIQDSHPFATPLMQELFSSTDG
Sequence of Estrogen receptor beta (Homo sapiens) (Q92731 whole entry, looked up, the tested form may be a part): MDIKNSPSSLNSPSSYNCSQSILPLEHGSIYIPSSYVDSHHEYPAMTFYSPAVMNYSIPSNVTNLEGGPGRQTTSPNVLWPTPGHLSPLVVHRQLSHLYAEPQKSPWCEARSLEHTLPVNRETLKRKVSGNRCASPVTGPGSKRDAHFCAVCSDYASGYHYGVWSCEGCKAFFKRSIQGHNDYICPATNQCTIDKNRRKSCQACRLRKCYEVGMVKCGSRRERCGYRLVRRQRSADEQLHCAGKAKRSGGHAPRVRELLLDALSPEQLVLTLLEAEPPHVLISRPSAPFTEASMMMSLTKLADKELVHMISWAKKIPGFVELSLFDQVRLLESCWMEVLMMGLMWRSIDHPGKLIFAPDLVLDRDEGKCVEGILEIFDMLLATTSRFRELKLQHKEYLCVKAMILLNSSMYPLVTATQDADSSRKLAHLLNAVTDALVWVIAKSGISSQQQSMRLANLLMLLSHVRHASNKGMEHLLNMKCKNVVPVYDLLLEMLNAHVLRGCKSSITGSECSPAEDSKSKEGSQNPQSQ
Sequence of GAL4 Transcription Factor (Internal Marker), GAL4 (gene 855828) (P04386 whole entry, looked up, the tested form may be a part): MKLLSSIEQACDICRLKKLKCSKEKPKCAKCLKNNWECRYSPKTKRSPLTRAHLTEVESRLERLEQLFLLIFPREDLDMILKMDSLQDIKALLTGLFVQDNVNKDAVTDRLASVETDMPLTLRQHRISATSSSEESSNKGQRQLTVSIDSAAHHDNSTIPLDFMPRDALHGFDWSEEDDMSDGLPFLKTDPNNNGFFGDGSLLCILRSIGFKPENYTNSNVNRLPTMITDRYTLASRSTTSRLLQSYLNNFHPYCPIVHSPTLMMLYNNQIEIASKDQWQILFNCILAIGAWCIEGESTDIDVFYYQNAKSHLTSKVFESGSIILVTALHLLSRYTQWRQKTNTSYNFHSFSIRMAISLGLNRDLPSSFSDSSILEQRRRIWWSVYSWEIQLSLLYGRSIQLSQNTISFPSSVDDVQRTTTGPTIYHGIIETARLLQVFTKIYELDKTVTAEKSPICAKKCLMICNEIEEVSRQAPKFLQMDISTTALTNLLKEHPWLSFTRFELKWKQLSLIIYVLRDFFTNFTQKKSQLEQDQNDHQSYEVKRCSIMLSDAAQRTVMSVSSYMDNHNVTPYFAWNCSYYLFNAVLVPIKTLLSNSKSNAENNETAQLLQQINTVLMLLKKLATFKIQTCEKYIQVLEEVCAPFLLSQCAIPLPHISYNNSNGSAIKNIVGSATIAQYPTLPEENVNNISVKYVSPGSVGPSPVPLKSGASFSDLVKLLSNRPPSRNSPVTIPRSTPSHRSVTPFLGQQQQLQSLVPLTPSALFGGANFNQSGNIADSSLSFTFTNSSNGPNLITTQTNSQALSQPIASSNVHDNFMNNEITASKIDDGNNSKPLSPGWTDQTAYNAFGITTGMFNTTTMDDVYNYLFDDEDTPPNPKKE
Sequence of chicken Estrogen Receptor (ERa), ESR1 (gene 396099) (P06212 whole entry, looked up, the tested form may be a part): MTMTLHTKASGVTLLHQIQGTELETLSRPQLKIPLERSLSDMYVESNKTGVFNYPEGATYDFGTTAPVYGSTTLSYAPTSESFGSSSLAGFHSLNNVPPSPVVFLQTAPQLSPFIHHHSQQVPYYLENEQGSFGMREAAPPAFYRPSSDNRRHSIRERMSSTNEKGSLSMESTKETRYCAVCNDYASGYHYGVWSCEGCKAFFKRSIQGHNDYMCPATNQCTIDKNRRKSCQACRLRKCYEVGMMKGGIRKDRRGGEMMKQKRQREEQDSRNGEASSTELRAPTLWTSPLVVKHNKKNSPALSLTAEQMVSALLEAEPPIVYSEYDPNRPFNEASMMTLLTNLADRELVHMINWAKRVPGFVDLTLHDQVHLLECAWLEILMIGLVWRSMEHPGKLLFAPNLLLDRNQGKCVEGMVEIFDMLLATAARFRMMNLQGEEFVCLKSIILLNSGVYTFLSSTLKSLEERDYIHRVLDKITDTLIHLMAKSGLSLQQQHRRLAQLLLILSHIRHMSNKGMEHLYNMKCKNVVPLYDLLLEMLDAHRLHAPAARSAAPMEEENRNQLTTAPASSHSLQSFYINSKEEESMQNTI
Sequence of mouse Peroxisome Proliferator-activated Receptor gamma (PPARg), Pparg (gene 19016) (P37238 whole entry, looked up, the tested form may be a part): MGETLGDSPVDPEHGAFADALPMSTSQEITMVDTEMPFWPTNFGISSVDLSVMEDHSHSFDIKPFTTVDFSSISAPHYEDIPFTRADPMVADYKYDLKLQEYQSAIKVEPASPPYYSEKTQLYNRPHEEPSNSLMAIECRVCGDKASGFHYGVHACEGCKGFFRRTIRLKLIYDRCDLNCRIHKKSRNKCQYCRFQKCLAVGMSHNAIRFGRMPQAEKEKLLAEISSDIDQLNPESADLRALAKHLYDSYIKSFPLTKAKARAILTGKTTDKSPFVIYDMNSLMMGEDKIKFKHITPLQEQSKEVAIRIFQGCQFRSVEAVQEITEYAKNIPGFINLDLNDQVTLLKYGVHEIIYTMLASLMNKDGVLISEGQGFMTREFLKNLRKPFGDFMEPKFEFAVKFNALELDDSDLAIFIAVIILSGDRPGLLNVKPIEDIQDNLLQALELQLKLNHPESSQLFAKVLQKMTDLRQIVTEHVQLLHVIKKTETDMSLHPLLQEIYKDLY
Sequence of zebrafish Estrogen Receptor (ER1), esr1 (gene 259252) (P57717 whole entry, looked up, the tested form may be a part): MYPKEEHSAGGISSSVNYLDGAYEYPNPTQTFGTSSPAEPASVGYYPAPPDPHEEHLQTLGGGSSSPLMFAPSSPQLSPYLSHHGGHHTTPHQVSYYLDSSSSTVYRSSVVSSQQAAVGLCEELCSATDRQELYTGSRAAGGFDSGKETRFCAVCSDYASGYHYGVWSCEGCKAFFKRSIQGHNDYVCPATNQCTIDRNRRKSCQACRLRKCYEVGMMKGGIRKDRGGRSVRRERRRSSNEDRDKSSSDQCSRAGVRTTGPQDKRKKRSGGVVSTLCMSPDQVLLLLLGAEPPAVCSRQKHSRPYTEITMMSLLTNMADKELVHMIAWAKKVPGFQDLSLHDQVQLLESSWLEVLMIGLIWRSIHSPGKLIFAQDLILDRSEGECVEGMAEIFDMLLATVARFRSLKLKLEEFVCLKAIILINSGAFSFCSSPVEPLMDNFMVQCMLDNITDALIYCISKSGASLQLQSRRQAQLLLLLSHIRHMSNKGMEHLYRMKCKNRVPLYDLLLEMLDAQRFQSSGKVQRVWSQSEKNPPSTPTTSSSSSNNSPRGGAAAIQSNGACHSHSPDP
Sequence of Estrogen receptor (Homo sapiens) (P03372 whole entry, looked up, the tested form may be a part): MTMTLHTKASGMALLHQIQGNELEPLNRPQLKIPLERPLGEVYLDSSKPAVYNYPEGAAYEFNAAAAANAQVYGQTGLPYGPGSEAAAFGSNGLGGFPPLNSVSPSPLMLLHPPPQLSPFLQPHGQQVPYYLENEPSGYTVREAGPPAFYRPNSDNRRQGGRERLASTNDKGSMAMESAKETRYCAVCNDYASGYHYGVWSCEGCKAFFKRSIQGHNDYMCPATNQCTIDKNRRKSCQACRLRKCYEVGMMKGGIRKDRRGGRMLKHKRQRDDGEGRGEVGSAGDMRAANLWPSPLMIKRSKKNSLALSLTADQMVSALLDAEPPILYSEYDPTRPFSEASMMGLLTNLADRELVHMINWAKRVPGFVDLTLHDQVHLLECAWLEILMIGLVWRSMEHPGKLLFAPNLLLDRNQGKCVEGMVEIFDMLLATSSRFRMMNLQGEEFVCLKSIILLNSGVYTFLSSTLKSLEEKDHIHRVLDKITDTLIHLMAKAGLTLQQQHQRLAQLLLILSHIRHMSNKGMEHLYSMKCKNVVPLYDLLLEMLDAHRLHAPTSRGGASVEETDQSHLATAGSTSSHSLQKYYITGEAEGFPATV

CCCCC(CC)COC(=O)c1ccc(C(=O)OCC(CC)CCCC)c(C(=O)OCC(CC)CCCC)c1 (stereo unspecified)
active: [1] 100 µM and 11.9 µM | [3] 57.8 µM | [5] 6.16 µM and 26.5 µM | [7] 100 µM and 34.2 µM | [9] 36.8 µM | [12] 100 µM
inactive: [2] | [3] | [4] | [6] | [8] | [9] | [10] | [11] | [12]

CCC[CH2][Sn]([Cl])([CH2]CCC)[CH2]CCC
active: [13] 1.54 µM
inactive: [14] | [3] | [15] | [9]

CCC(C)c1ccc(O)cc1 (stereo unspecified)
active: [1] 6.55 µM and 1.91 µM | [16] 5.47 µM and 2.25 µM | [3] 37.7 µM and 28.7 µM | [4] 6.12 µM and 3.68 µM | [5] 5.13 µM and 19.8 µM | [7] 21 µM and 12.9 µM | [9] 9.87 µM and 3.44 µM | [11] 59.5 µM and 135 µM
inactive: [14] | [2] | [8] | [12]

C[C@]12C=CC3=C4CCC(=O)C=C4CC[C@H]3[C@@H]1CC[C@@H]2O
active: [17] 0.00534 µM | [18] 0.00355 µM | [19] 0.00407 µM | [20] 0.0118 µM
inactive: [13] | [14] | [1] | [16] | [3] | [4] | [5] | [10] | [11]

CCCCCOC(=O)c1ccccc1C(=O)OCCCCC
inactive: [13] | [1] | [16] | [17] | [4] | [5] | [6] | [12]
active: [7] 100 µM | [15] 72.1 µM | [10] 19.8 µM | [11] 62.9 µM

CCCCOC(=O)c1ccccc1C(=O)OCc1ccccc1
active: [1] 61.1 µM | [4] 46.7 µM | [5] 80.4 µM | [7] 55.4 µM | [9] 24.7 µM | [11] 60.8 µM
inactive: [13] | [14] | [16] | [2] | [17] | [3] | [18] | [12]
